# Reference: PubChem BioAssay AID1159580 (chemical genetic matrix, 2015)
# The campaign covered roughly 5,500 compounds. About 2,000 (36%) were called active. Roughly 18% stayed inconclusive and do not appear here. Some of the results follow. Unmarked numbers belong to inactive results. Cut-off read from the data, not from the text of the source: active = normalized growth mostly below about 0.91 (no sharp cut-off); inconclusive = no clear call, values can overlap the other calls; inactive = mostly above about 0.92.
# Test: chemical genetic growth profiling, strain panel (AID 1159580);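 note: tested at 20 µM; growth read once vehicle control cultures reached saturation at 30 °C; 1 = growth at the plate median or of vehicle wells; lower values mean less growth of the strain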
# Conditions: S. cerevisiae deletion strains, growth OD
structure (smiles),measurement,setting,value
CC(C)=CCc1c2c(c(O)c3c(=O)c(O)c(-c4ccccc4)oc13)C=CC(C)(C)O2,normalized growth,"locus YAL021C, strain ccr4, hits give low values",0.79 (active)
same,normalized growth,"locus YAL026C, strain drs2, hits give low values",0.566 (active)
same,normalized growth,"locus YAL030W, strain snc1, hits give low values",0.886 (active)
same,normalized growth,"locus YBL061C, strain skt5, hits give low values",0.688 (active)
same,normalized growth,"locus YBR009C, strain hhf1, hits give low values",0.917
same,normalized growth,"locus YBR021W, strain FUR4, hits give low values",0.958
same,normalized growth,"locus YBR023C, strain chs3, hits give low values",0.687 (active)
same,normalized growth,"locus YBR171W, strain sec66, hits give low values",0.939
same,normalized growth,"locus YBR229C, strain ROT2, hits give low values",0.829 (active)
same,normalized growth,"locus YBR231C, strain swc5, hits give low values",0.678 (active)
same,normalized growth,"locus YBR279W, strain paf1, hits give low values",0.988
same,normalized growth,"locus YCL011C, strain gbp2, hits give low values",0.683 (active)
same,normalized growth,"locus YCL016C, strain dcc1, hits give low values",0.962
same,normalized growth,"locus YCL029C, strain bik1, hits give low values",0.678 (active)
same,normalized growth,"locus YCL061C, strain MRC1, hits give low values",0.748 (active)
same,normalized growth,"locus YCL069W, strain vba3, hits give low values",0.751 (active)
same,normalized growth,"locus YCR088W, strain abp1, hits give low values",0.835 (active)
same,normalized growth,"locus YDL005C, strain med2, hits give low values",0.981
same,normalized growth,"locus YDL035C, strain GPR1, hits give low values",0.589 (active)
same,normalized growth,"locus YDL040C, strain nat1, hits give low values",1.01
same,normalized growth,"locus YDL074C, strain BRE1, hits give low values",0.49 (active)
same,normalized growth,"locus YDL101C, strain DUN1, hits give low values",0.628 (active)
same,normalized growth,"locus YDL185W, strain tfp1, hits give low values",0.769 (active)
same,normalized growth,"locus YDL192W, strain arf1, hits give low values",0.732 (active)
same,normalized growth,"locus YDR001C, strain nth1, hits give low values",0.931
same,normalized growth,"locus YDR069C, strain doa4, hits give low values",0.613 (active)
same,normalized growth,"locus YDR101C, strain arx1, hits give low values",0.809 (active)
same,normalized growth,"locus YDR137W, strain rgp1, hits give low values",1.04
same,normalized growth,"locus YDR159W, strain sac3, hits give low values",0.876
same,normalized growth,"locus YDR162C, strain NBP2, hits give low values",0.326 (active)
same,normalized growth,"locus YDR195W, strain ref2",0.896
same,normalized growth,"locus YDR297W, strain sur2, hits give low values",0.821 (active)
same,normalized growth,"locus YDR318W, strain mcm21, hits give low values",0.73 (active)
same,normalized growth,"locus YDR334W, strain swr1, hits give low values",0.582 (active)
same,normalized growth,"locus YDR335W, strain msn5, hits give low values",0.793 (active)
same,normalized growth,"locus YDR388W, hits give low values",0.745 (active)
same,normalized growth,"locus YDR392W, strain spt3, hits give low values",0.602 (active)
same,normalized growth,"locus YDR502C, strain sam2, hits give low values",0.794 (active)
same,normalized growth,"locus YEL003W, strain gim4, hits give low values",0.683 (active)
same,normalized growth,"locus YEL037C, strain rad23, hits give low values",0.788 (active)
same,normalized growth,"locus YEL061C, strain CIN8 (second series), hits give low values",0.876 (active)
same,normalized growth,"locus YER015W, strain faa2, hits give low values",0.457 (active)
same,normalized growth,"locus YER016W, strain bim1, hits give low values",0.987
same,normalized growth,"locus YER110C, hits give low values",0.927
same,normalized growth,"locus YER111C, strain swi4, hits give low values",0.734 (active)
same,normalized growth,"locus YER155C, strain BEM2 (second series), hits give low values",0.755 (active)
same,normalized growth,"locus YER155C, strain BEM2, hits give low values",0.762 (active)
same,normalized growth,"locus YER167W, strain BCK2, hits give low values",0.683 (active)
same,normalized growth,"locus YFR010W, strain ubp6, hits give low values",0.632 (active)
same,normalized growth,"locus YGL078C, strain dbp3, hits give low values",0.942
same,normalized growth,"locus YGL086W, strain mad1, hits give low values",0.701 (active)
same,normalized growth,"locus YGL167C, strain pmr1, hits give low values",0.996
same,normalized growth,"locus YGL173C, strain kem1, hits give low values",0.475 (active)
same,normalized growth,"locus YGL227W, strain vid30, hits give low values",0.973
same,normalized growth,"locus YGL240W, strain doc1, hits give low values",0.977
same,normalized growth,"locus YGL248W, strain PDE1, hits give low values",0.586 (active)
same,normalized growth,"locus YGL253W, strain hxk2, hits give low values",0.657 (active)
same,normalized growth,"locus YGR078C, strain PAC10, hits give low values",0.554 (active)
same,normalized growth,"locus YGR135W, strain pre9, hits give low values",0.69 (active)
same,normalized growth,"locus YGR252W, strain gcn5, hits give low values",0.774
same,normalized growth,"locus YHR013C, strain ard1, hits give low values",0.998
same,normalized growth,"locus YHR027C, strain rpn1, hits give low values",0.356 (active)
same,normalized growth,"locus YHR079C, strain IRE1 (second series), hits give low values",0.774 (active)
same,normalized growth,"locus YHR094C, strain hxt1, hits give low values",0.828 (active)
same,normalized growth,"locus YHR129C, strain ARP1, hits give low values",0.55 (active)
same,normalized growth,"locus YHR142W, strain chs7, hits give low values",0.653 (active)
same,normalized growth,"locus YHR200W, strain rpn10, hits give low values",0.731 (active)
same,normalized growth,"locus YIL066C, strain RNR3, hits give low values",0.54 (active)
same,normalized growth,"locus YIL073C, strain SPO22, hits give low values",0.32 (active)
same,normalized growth,"locus YIL125W, strain kgd1, hits give low values",0.88 (active)
same,normalized growth,"locus YIR030C, strain dcg1, hits give low values",0.837 (active)
same,normalized growth,"locus YJL092W, strain hpr5, hits give low values",0.834 (active)
same,normalized growth,"locus YJL095W, strain BCK1 (second series), hits give low values",0.628 (active)
same,normalized growth,"locus YJL095W, strain BCK1, hits give low values",0.379 (active)
same,normalized growth,"locus YJL115W, strain asf1, hits give low values",0.829 (active)
same,normalized growth,"locus YJL129C, strain trk1, hits give low values",0.894
same,normalized growth,"locus YJL134W, strain LCB3, hits give low values",0.778 (active)
same,normalized growth,"locus YJL154C, strain vps35, hits give low values",0.817 (active)
same,normalized growth,"locus YJL164C, strain tpk1, hits give low values",0.732 (active)
same,normalized growth,"locus YJL166W, strain qcr8, hits give low values",0.891 (active)
same,normalized growth,"locus YJL168C, strain set2, hits give low values",0.864 (active)
same,normalized growth,"locus YJL187C, strain SWE1 (second series), hits give low values",0.417 (active)
